Source: PubChem
Sampled rows, rich in hits. Any-hit rate of the full collection: about 27%.
CYP2C19 act = increases human CYP2C19 enzyme activity; activation factor at 5 µM; 96,000 tested, under 10 active; P33261; AID 1025; recombinant CYP2C19, luciferin-H EGE luminescence; active compounds read high; 0 = fully inhibited enzyme, 1 = untreated enzyme;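 active = activation factor of at least 2 at 5 µM in the primary screen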;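 also: 0 = wells with 2.5 mM tranylcypromine and 1 = vehicle-only wells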
Target sequence (P33261 whole entry, looked up): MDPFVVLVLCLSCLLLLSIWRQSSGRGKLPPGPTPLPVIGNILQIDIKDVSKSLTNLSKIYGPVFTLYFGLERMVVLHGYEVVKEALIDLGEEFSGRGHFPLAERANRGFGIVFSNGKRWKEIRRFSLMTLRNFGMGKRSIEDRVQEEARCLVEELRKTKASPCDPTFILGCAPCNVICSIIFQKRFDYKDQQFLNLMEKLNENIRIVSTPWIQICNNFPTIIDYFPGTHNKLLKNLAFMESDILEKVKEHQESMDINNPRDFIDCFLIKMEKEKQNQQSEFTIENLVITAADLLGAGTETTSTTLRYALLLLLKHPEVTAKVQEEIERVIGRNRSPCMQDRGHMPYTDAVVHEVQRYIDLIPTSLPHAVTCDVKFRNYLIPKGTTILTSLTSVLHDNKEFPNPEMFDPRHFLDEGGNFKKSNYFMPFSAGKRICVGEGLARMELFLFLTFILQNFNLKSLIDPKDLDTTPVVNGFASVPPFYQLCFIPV
Cav32 inh = blocks human Cav3.2 T-type calcium channel; 100,000 compounds, 4% hits; O95180; B-score at 10 µM; Cav3.2-expressing cells, Fluo-4 calcium fluorescence FDSS; active compounds read low;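 active = single-dose well whose peak fluorescence ratio is a statistical outlier from its plate by either plate-standardised score or position-corrected B-score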
CYP2C9 inhib = human CYP2C9 inhibition. 96,000 compounds, 20% hits. inhibition, % at 5 µM. CYP2C9 Supersomes, luciferin-H conversion, luminescence;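 active = blocking of liver enzyme CYP2C9 beyond about 50% at 5 µM, limit read from the data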
CYP2C9 activ = activators of human CYP2C9 | 96,000 compounds, 1.4% hits | activation factor at 5 µM | recombinant CYP2C9, luciferin-H conversion, luminescence; active compounds read high; factor 1 = untreated enzyme, 0 = blocked;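 active = activation factor of 2 or more for CYP2C9 at a 5 µM dose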;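 also: 0 = sulfaphenazole-blocked wells and 1 = vehicle-only wells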
CYP2C19 inhib = blocks human cytochrome P450 2C19; P33261; CYP2C19 Supersomes, luciferin-H EGE luminescence, 30 min; inhibition, % at 5 µM; 96,000 compounds, 21% hits; AID 778;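 active = CYP2C19 inhibition above a set limit at 5 µM in the primary screen, cut at about 50% in these data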;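 also: plate controls were negative control wells for no effect and 2.5 mM tranylcypromine positive control for full effect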
* hit, by the source's call; nt = no result given.

SMILES | CYP2C19 act | Cav32 inh | CYP2C9 inhib | CYP2C9 activ | CYP2C19 inhib
C=CCOC(=O)C(C#N)c1nc2ccccc2nc1N1CCN(c2ccccc2OC)CC1 (stereo unspecified) | 0.7 | -9.2* | 72* | 0.3 | 31
Cn1c(N2CCN(C(=O)NC34CC5CC(CC(C5)C3)C4)CC2)nc2ccccc21 | nt | 0.27 | nt | nt | nt
COc1cc(C[C@@H](CO)[C@H](CO)Cc2ccc(O)c(OC)c2)ccc1O | nt | -0.33 | nt | nt | nt
COc1ccc(-c2noc(COc3ccc4ccccc4c3Br)n2)cc1OC | 0.5 | -0.7 | 24 | 0.8 | 49
Oc1ccccc1/C=N/Nc1nccnc1Cl | 0.3 | 0.74 | 43 | 0.6 | 72*
COc1ccc(NC(=O)C(C)Sc2ccccc2)cc1 (stereo unspecified) | 0.5 | -0.36 | 64* | 0.4 | 51*
COc1ccc(CC(=O)NCc2ccco2)cc1OC | 0.6 | 0.12 | -10 | 1.1 | 43
O=C1OCC(CO)(CO)N=C1NNc1cc(Cl)ccc1Cl | 0.2 | 0.044 | 56* | 0.4 | 77*
Cc1nn(Cc2cccc(C(=O)Nc3ccn(Cc4ccccc4)n3)c2)c(C)c1[N+](=O)[O-] | 0.9 | -0.49 | 24 | 0.8 | 8
O=C(Nc1ccc(O)c(C(=O)O)c1)c1ccc2c(c1)C(=O)N(CC1CCCO1)C2=O (stereo unspecified) | 1 | -0.22 | 66* | 0.3 | 2
CCCNC(=O)C1(CC2CC(c3ccccc3)=NO2)CCN(C(=O)C2(C)CC2)CC1 (stereo unspecified) | nt | 1.4 | nt | nt | nt
Clc1ccccc1-c1ccc(CN2CCN(c3ccccc3)CC2)o1 | 0.3 | nt | 64* | 0.4 | 74*
CCn1c(-c2ccccc2Cl)nn(CC(=O)Nc2ccccc2OC)c1=S | 0.1 | 0.44 | -31 | 1.3 | 91*
O=C(CSc1nc2ccncc2[nH]1)Nc1ccccc1C(F)(F)F | 0.4 | -0.89 | 48 | 0.5 | 60*
CCOC(=O)c1cnc(-n2nc(C)cc2C)nc1Nc1ccccc1OC | 1.1 | 0.52 | 5 | 1 | -5
COC(=O)c1cccc(NC(=O)CSc2nnnn2C)c1 | 0.9 | 1.6 | 12 | 0.9 | 7
CCOC(=O)c1cc(C(C)(C)C)oc1CNC(=O)c1c(C)oc2c1CCCC2 | nt | -4.6* | nt | nt | nt
Cc1cc(C)n2c(SCc3ccc(C#N)cc3)nnc2n1 | 0.5 | nt | -2 | 1 | 45
c1ccc(-c2nc(-c3ccncc3)no2)cc1 | 0.1 | -0.00015 | 23 | 0.8 | 94*
O=C(CCCCCN1C(=O)c2ccccc2C1=O)NC1CCCC1 | 0.2 | -1.3 | 89* | 0.1 | 78*
CC1CCCCN1C(=O)CN1C(=O)CN(C)C(=O)c2ccccc21 (stereo unspecified) | 0.8 | 0.008 | 13 | 0.9 | 17
Cn1c(-c2ccccc2O)cc2ccccc21 | nt | -0.39 | nt | nt | nt
COc1ccc(CNc2ccc3c(c2)nc(C)n3C)cc1 | 0.4 | 0.79 | 3 | 1 | 58*
C=CC(O)Cc1c(C)n[nH]c1C (stereo unspecified) | 1 | -0.16 | -15 | 1.2 | -1
COc1ccccc1CNC(=O)CS(=O)Cc1nc(-c2ccccc2C)oc1C (stereo unspecified) | 0.6 | -0.63 | 23 | 0.8 | 40
SMILES | CYP2C19 act | Cav32 inh | CYP2C9 inhib | CYP2C9 activ | CYP2C19 inhib
COCCOC(=O)C(C#N)c1nc2ccccc2nc1N1CCN(Cc2ccccc2)CC1 (stereo unspecified) | 0.2 | -3.7 | 91* | 0.1 | 80*
CCOC(=O)N1CCN(CC(=O)Nc2ccc(C)c(Br)c2)CC1 | 0.5 | -1.5 | 28 | 0.7 | 51*
COc1cc(NC(=O)c2ccco2)c(OC)cc1NC(=O)CCC(=O)Nc1cccc(C)c1C | 0.8 | 0.36 | 35 | 0.7 | 20
Cc1ccc(S(=O)(=O)n2nc(OC(=O)c3c(-c4ccccc4Cl)noc3C)cc2N)cc1 | 0.6 | -7.4* | 93* | 0.1 | 36
Cc1cnc(N)c2c(=O)oc3ccccc3c12 | 1 | -0.62 | -102 | 2* | -5
C#CCOCCOCCOCCNc1nc(N2CCN(C(=O)[C@H](CCC(=O)O)n3cc(C(N)CO)nn3)CC2)nc(N2CCN(C(=O)[C@H](CCC(=O)O)n3cc(C(N)CC(C)C)nn3)CC2)n1 (stereo partly specified) | nt | 0.89 | nt | nt | nt
COc1cccc(NC(=O)CCCn2c(=S)[nH]c3ccccc3c2=O)c1 | 0.4 | -2.1 | 78* | 0.2 | 63*
O=C(Nc1nc2c(s1)CCCC2)c1ccc(Br)s1 | 0.9 | -0.61 | 38 | 0.6 | 6
COCCn1nnnc1C(c1ccc(OC)cc1)N1CCN(c2ccccc2F)CC1 (stereo unspecified) | nt | -1.1 | nt | nt | nt
CCCOc1ccc(C(CC(=O)O)NC(=O)c2cccs2)cc1 (stereo unspecified) | 1.1 | -0.16 | 26 | 0.7 | -11
CC1CCCN(Cc2cccc(Oc3ccccc3)c2)C1 (stereo unspecified) | 0.3 | 0.44 | 11 | 0.9 | 67*
COc1cccc(N(CC(=O)Nc2ccccc2C)S(C)(=O)=O)c1 | 0.4 | 1 | 17 | 0.8 | 63*
CN(c1cccc(NC(=O)CCSc2ccccc2)c1)S(C)(=O)=O | 0.2 | 0.017 | 68* | 0.3 | 78*
COc1cc(OC)c(-c2nc3cnccc3n2C)cc1OC | 0.2 | 0.35 | 35 | 0.6 | 75*
COC(=O)C1=C(N)Oc2cc(C)n(CCCn3ccnc3)c(=O)c2C1c1cccc(Cl)c1 (stereo unspecified) | 0.2 | -0.79 | 92* | 0.1 | 83*
O=C(Nc1cccc(Cl)c1)Nc1ccccc1C(=O)NCc1ccco1 | 0.9 | -0.31 | 58* | 0.4 | 14
Cc1ccc(SCCNC(=O)CN(c2ccc3c(c2)OCO3)S(C)(=O)=O)cc1 | 0.1 | -2.1 | 92* | 0.1 | 92*
CCOc1ccccc1N1CCN(CC(O)COc2ccc3c(C)cc(=O)oc3c2)CC1 (stereo unspecified) | 0.8 | 0.77 | 15 | 0.9 | 20
N#CC1=C2SCN(Cc3ccccc3)CN2C(=O)CC1c1cccs1 (stereo unspecified) | 0.5 | 0.083 | 60* | 0.4 | 51*
COC(=O)NCC(c1cccnc1)N1CCN(c2ccccc2OC)CC1 (stereo unspecified) | 0.6 | 0.17 | -9 | 1.1 | 42
CN1c2ccccc2-c2nc3ccccc3n2C1c1ccccn1 (stereo unspecified) | 0.9 | -1.7 | 34 | 0.7 | 7
CCn1c(COc2cccc(C)c2)nnc1SCC(=O)CC(=O)Nc1ccccc1OC | 0.6 | -3.2 | -213 | 3.1* | 36
O=C(c1cc2n(n1)C(C(F)(F)F)CC(c1ccco1)N2)N1CCc2ccccc2C1 (stereo unspecified) | 0.9 | -3.7* | 40 | 0.6 | 12
COc1ccc(OC2C(=O)N(c3ccc(F)cc3)C2c2ccc(OC)c(OC)c2)cc1 (stereo unspecified) | 1 | -3 | 7 | 0.9 | 3
Cc1cc2c3c(c1)C1(C(=O)N3C(C)(C)CC2C)C(C#N)=C(N)OC2=C1C(=O)CC(C)(C)C2 (stereo unspecified) | nt | 0.042 | nt | nt | nt
Cn1c(SCc2nc(-c3ccc(Br)cc3)no2)nnc1-c1ccco1 | 0.9 | -0.37 | 25 | 0.7 | 6
COCc1nc2sc(C)c(C)c2c(=O)[nH]1 | nt | 0.84 | nt | nt | nt
Cc1ccc(CNCc2cc3c(C(C)(C)C)nn(-c4ccccc4)c3[nH]c2=O)cc1 | 0.6 | -0.19 | 37 | 0.6 | 42
